Screening results (PubChem)
KB-V1 cytotox – qHTS assay for MDR1-selective chemotherapeutics: Primary screen using the drug-selected MDR subline cells KB-V1 | actives 3.4% (n = 400,000) | Potency, µM (titrated, usually from 46.1 µM), most hits filed as cytotoxic | AID 1347076, 2019 | KB-V1 MDR cells viability, CellTiter-Glo, 72 h; note: nearly all actives have a fitted effect of over 60% in size
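Cytotoxicity via CellTiter-Glo luminescence after 72 h compound exposure at 37 degrees C. Cells: drug-selected KB-V1 line, DMEM phenol-red free plus 10% FBS. Compounds tested at multiple concentrations; normalized data fitted to concentration-effect curves.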
HT1080-NT tox – qHTS for induction of synthetic lethality in tumor cells producing 2HG: qHTS for the HT-1080-NT fibrosarcoma cell line; AID 686970, 2013; HT-1080-NT fibrosarcoma viability, CellTiter-Glo ATP luminescence, 48 h; Potency, µM (titrated, usually from 46.1 µM), usual class: cytotoxic; actives 1.6% (n = 360,000);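 note: NT is the 2HG producing partner of a matched IDH1 knockdown line; nearly all actives have a fitted effect of over 55% in size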
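Fibrosarcoma NT cells, 750 per well in 5% FBS RPMI, were exposed to compound for 48 hours. Viability: CellTiter-Glo luminescence.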
MCF10A rereplic – A quantitative high throughput screen for small molecules that induce DNA re-replication in MCF 10a normal breast cells; actives 2.9% (n = 350,000); Potency, µM (top dose mostly 46.1 µM), actives largely listed as activators; MCF 10A DNA re-replication, Hoechst nuclear intensity, 48 h; note: nearly all actives have a fitted effect of over 50% in size
HT1080 IDH1KD tx – qHTS for induction of synthetic lethality in tumor cells producing 2HG: qHTS for the HT-1080-IDH1KD cell line | HT-1080 IDH1 knockdown viability, ATP luminescence, 48 h | Potency, µM (top dose mostly 46.1 µM), hits mostly cytotoxic | actives 2% (n = 360,000)
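Assay cells: HT-1080 with IDH1 knockdown, 750 per well, RPMI/5% FBS. Exposure: 48 h at 37 °C following 2 h pre-incubation. Read: CellTiter-Glo luminescence; fitted concentration-response, curve class assigned.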
KB-3-1 tox – qHTS assay for MDR1-selective chemotherapeutics: Primary screen using the parental adenocarcinoma cell KB-3-1; Potency, µM (top dose mostly 46.1 µM), most hits filed as cytotoxic; KB-3-1 viability, CellTiter-Glo ATP luminescence, 72 h; actives 1.4% (n = 400,000); note: nearly all actives have a fitted effect of over 60% in size
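72 h, 37 °C compound treatment of KB-3-1 parental cells; CellTiter-Glo added, 10 min, luminescence read. Data corrected against DMSO-only plates and normalized before curve fitting.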
SW480 rereplic – A quantitative high throughput screen for small molecules that induce DNA re-replication in SW480 colon adenocarcinoma cells | SW480 DNA re-replication, Hoechst DNA content imaging, 48 h | Potency, µM (series often up to 46.1 µM), most hits filed as activators | actives 1.8% (n = 340,000); note: nearly all actives have a fitted effect of over 55% in size
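Cells (250 per well) received 23 nL compound or DMSO by pin tool and were kept 48 hr at 37 C, 5% CO2. Nuclei were then stained with Hoechst for 40 min and scanned for DNA content.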
Hits are given with their value; . = inactive; ? = inconclusive; / = no result given; [ ] = dose if it differs, or a comment. Rows were chosen to be rich in hits. Some 8% of all compounds tested hit in one or more screens of this group. Calls come from the whole dose curve; as a rule, active = well fitted curve in the direction sought with a large enough effect; inconclusive = small, poorly fitted or top-dose-only effect, or another doubt; inactive = no such curve, though single readings can be large; an effect the other way counts as inactive or inconclusive.

SMILES	KB-V1 cytotox	HT1080-NT tox	MCF10A rereplic	HT1080 IDH1KD tx	KB-3-1 tox	SW480 rereplic
COc1ccc(Cn2c(=N)c(C(=O)NC3CCCCC3)cc3c(=O)n4ccccc4nc32)cc1	.	.	4.1µM	.	.	4.6µM
Cc1ccccc1S(=O)(=O)Cc1ccc(C(=O)NC2CCCCC2)o1	.	.	.	.	?	.
C/C(=N\NC(=O)c1ccc(N2CCCC2=O)cc1)c1ccc(O)cc1O	.	.	.	?	?	9.2µM
Oc1ccc(C=NNC(=S)Nc2ccc(F)cc2)c(O)c1	.	?	?	18µM	?	?
O=C(NC1CCCC1)c1cc(COc2ccc3ncccc3c2)on1	?	?	.	?	.	.
CC(C)Nc1nc(-c2cccnc2)nc(-c2ccc(Cl)cc2)c1C#N	.	.	23.1µM	.	.	.
O=C(Nc1ccc(Cl)cc1C(=O)Nc1ccc(Br)cn1)c1ccco1	5.2µM	.	.	?	.	.
O=C(CSc1ccc(Cl)cc1)Nc1cccc(-c2nc3ncccc3o2)c1	15µM	.	.	.	?	.
CC(C)CCNC(=O)C1CC2Cn3c(nc4cc(Cl)c(Cl)cc43)C2N1C (stereo not given)	.	.	.	.	.	.[9.22 µM]
Nc1nn2cc(-c3ccccc3)nc2c2ccccc12	16.4µM	?	.	?	.	.
Cc1cc(=O)n2[nH]c(C)c(-c3ccccc3)c2n1	?	.	.	.	.	.
COc1ccc(S(=O)(=O)N2CCC(N3CCN(Cc4ccc(F)cc4)C(=O)C3=O)CC2)cc1	.	/	/	/	.	/
CC(C)(C)NC(=O)NCC1CCCC1NC(=O)NC(C)(C)C (stereo not given)	26µM	.	.	.	.	.
CCCCn1c(O)c(N=NC(=O)c2ccco2)c2ccccc21	16µM	.	?	.	.	.
COc1cc(NC(=O)Cn2c(=O)n(-c3ccccc3)c(=O)c3c4c(sc32)CCCC4)cc(OC)c1	?	/	/	/	.	/
O=C(N/N=C/c1c[nH]c2ccccc12)c1cc(-c2ccc(-c3ccccc3)cc2)n[nH]1	16µM	?	15µM	13µM	?	?
Oc1cccc(/C=C/c2ccc3cccc(O)c3n2)c1	?	33µM	?	?	?	.
CCc1ccc2c(c1)NC(c1ccc(C)cc1)=NC(c1cccs1)=N2	.	/	/	/	.	/
CCOc1c(OC(C)=O)ccc(/C=C/c2ccc3cccc(OC)c3n2)c1[N+](=O)[O-]	16µM	.	.	.	.	?
CN1CCN(C(c2cccc(Br)c2)c2sc3nc(-c4ccco4)nn3c2O)CC1 (stereo not given)	.	/	/	/	.	/
O=C(COC(=O)Cc1ccccc1F)Nc1cccc(F)c1	.	.	.	.	.	.
O=C(c1cccn2c(=O)c3ccccc3nc12)N1CCN(Cc2ccc3c(c2)OCO3)CC1	.	.	.	.	.	.
Cc1cc(O)c(C(c2ccccc2)N2CCC(C)CC2)c(=O)n1Cc1ccco1 (stereo not given)	.	/	/	/	.	/
Cc1ccc(OCc2cc(C(=O)N3CCN(C4CCCCC4)CC3)no2)cc1C	.	.	11.6µM	.	.	.
Cc1ccc2sc(N(CCCN(C)C)C(=O)c3ccc(S(=O)(=O)N4CCc5ccccc5C4)cc3)nc2c1C	.	20.6µM	?	?	.	3.66µM
SMILES	KB-V1 cytotox	HT1080-NT tox	MCF10A rereplic	HT1080 IDH1KD tx	KB-3-1 tox	SW480 rereplic
CCN1CCN(S(=O)(=O)c2ccc(Cl)c(C(=O)NCc3ccco3)c2)CC1	.	.	.	.	.	?
O=C(C1CCCO1)N1CCN(C(=S)Nc2ccc(F)c(Cl)c2)CC1 (stereo not given)	.	.	.	.	.	.
CSc1nc2sc(-c3ccccc3)cc2c(=O)n1N	9.2µM	.	.	.	?	.
CCn1c(=O)n(CC)c2cc(N3CCCC3)c(NC(=O)c3cccc(OC)c3)cc21	?	.	?	.	.	.
CCOC(=O)N1CCC(N(C(=O)Nc2ccccc2)C(C)CC)CC1 (stereo not given)	14.6µM	.	.	.	.	.
COc1ccc(OC)c(C(=O)CN2CCN(S(=O)(=O)c3ccc(Br)cc3)CC2)c1	.	.	23µM	.	.	?
CCOC(=O)c1c(NC(=O)C(C)N2CCN(C(=O)c3ccco3)CC2)sc2c1CCCC2 (stereo not given)	?	.	15µM	.	?	.
Cn1nnc(NC(=S)NC(=O)c2cccc3ccccc23)n1	.	.	.	.	.	?
COc1ccc(C2c3c(ccc4ccccc34)Oc3ncn4nc(Cc5ccccc5)nc4c32)cc1OC (stereo not given)	.	.	.	?	.	.
CC(C)c1ccc(CN2CCN(C(=O)CCl)CC2)cc1	?	?	6.5µM	?	?	?
CCCCc1c(-c2ccc(F)cc2)ncn1CCc1ccccc1OC	12µM	?	/	?	?	/
Fc1ccc(-c2nc3ccccn3c2NCc2ccc3c(c2)OCO3)cc1	.	.	11µM	.	.	?
Cc1cccc(C)c1NC(=O)Cn1c(=O)n(CCC(=O)NCc2ccccc2Cl)c(=O)c2sccc21	?	/	/	/	.	/
Cc1nc2c3ccccc3nc(SCC(=O)N3CC(C)CC(C)C3)n2n1 (stereo not given)	0.58µM	.	.	.	.	.
O=S1(=O)N=C(Oc2cccc(C(F)(F)F)c2)c2ccccc21	.	/	/	/	?	/
Cn1ncc([N+](=O)[O-])c1C(=O)Nc1ccc(C2CCCCC2)cc1	.	.	.	.	.	12µM
COC1=C(c2ccccc2)C(=O)c2ccccc2C1=O	?	.	?	25.9µM	.	?
CC(=O)Nc1c(I)c(C(=O)N[C@H]2[C@@H](O)[C@H](O)[C@H](CO)O[C@@H]2O)c(I)c(N(C)C(C)=O)c1I	/	/	.	/	/	.
CCOC(=O)[C@]12CCC=C1N(Cc1cccc3ccccc13)C(=O)[C@H](CC(=O)NCCCCc1ccccc1)C2	16µM	.	/	.	?	/
CC(=O)Nc1ccc(S(=O)(=O)N2CCN(c3cc(C)nc4ccccc34)CC2)cc1	.	.	.	?	.	.
C=CCN(CC=C)S(=O)(=O)c1ccc(NC(=S)NC(=O)c2ccco2)cc1	13µM	.	.	.[9.24 µM]	?	.
N=c1c2c(n(Cc3ccc(Cl)cc3)c3c1CCC3)CCC2	.	5µM	.	7.1µM	.	.
CC(C)(C)NNC(=S)Nc1cccc(C(F)(F)F)c1	.	.	.	10µM	.	.
